# Giardia FBPA inh = blocks Giardia fructose-bisphosphate aldolase activity | Potency, µM (doses to about 59.6 µM), for inactives: at the top dose activity, negative = inhibition, usual class: inhibitors | AID 2451 | A8B2U2 | 290,000 compounds, 0.71% hits | purified Giardia FBPA; note: potency is the fitted concentration of half-maximal effect; % is set by controls: 0 for no effect and ±100 for the full control effect; nearly all actives have a fitted effect of over 55% in size
#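 Giardia FBPA (40 nM reagent) was preincubated 10 min at RT with compound (up to 57.5 uM final), then substrate plus GAPDH/TPI/NAD/arsenate coupling system with diaphorase/resazurin was added; resorufin fluorescence (525/598 nm) was read after 20 min.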
# Sm TGR inh = blocks Schistosoma mansoni thioredoxin glutathione reductase. purified TGR, DTNB reduction, TNB absorbance 405 nm. Potency, µM (series often up to 114 µM), for the others: at the top dose activity change, negative = inhibition, usual class: inhibitors. Q962Y6. 360,000 compounds, 3% hits; note: potency is the fitted concentration of half-maximal effect; % is set by controls: 0 for no effect and ±100 for the full control effect; nearly all actives have a fitted effect of over 60% in size
#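 First, TGR (20 nM dispensed) and NADPH were mixed with compound. Second, a 15 min room-temperature incubation followed. Third, further NADPH and then DTNB were added to start the reaction. Finally, TNB absorbance was monitored kinetically.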
# Shiga toxin inh = inhibitors of Shiga toxin in Vero cells | AID 2315 | 290,000 compounds, 9.2% hits | inhibition, % at 38.7 µM | Vero cells, Shiga toxin protein synthesis inhibition reporter; in the data active = inhibition mostly above about 28%, no sharp cut-off; inactive = mostly below about 43%; note: 0% is about no effect
# CHX counter = counter-screen hit for Shiga toxin inhibitors, cycloheximide; max response, %; cell reporter, cycloheximide protein synthesis inhibition counterscreen; AID 2314; 300,000 compounds, 12% hits; in the data active = max response mostly above about 13%, no sharp cut-off; inactive = mostly below about 14%; note: read at 38.3 µM for the half of the compounds with a filed dose; 0% is about no effect
# LmPK inhibitor = blocks Leishmania mexicana pyruvate kinase activity; Q27686; purified LmPK, Kinase-Glo ATP luminescence, 1 h; Potency, µM (top dose mostly 57.5 µM), for inactives: at the top dose activity change, negative = inhibition, usual class: inhibitors; 290,000 compounds, 0.37% hits; note: potency is the fitted concentration of half-maximal effect; % is set by controls: 0 for no effect and ±100 for the full control effect
# Target sequence (Q27686 whole entry, looked up): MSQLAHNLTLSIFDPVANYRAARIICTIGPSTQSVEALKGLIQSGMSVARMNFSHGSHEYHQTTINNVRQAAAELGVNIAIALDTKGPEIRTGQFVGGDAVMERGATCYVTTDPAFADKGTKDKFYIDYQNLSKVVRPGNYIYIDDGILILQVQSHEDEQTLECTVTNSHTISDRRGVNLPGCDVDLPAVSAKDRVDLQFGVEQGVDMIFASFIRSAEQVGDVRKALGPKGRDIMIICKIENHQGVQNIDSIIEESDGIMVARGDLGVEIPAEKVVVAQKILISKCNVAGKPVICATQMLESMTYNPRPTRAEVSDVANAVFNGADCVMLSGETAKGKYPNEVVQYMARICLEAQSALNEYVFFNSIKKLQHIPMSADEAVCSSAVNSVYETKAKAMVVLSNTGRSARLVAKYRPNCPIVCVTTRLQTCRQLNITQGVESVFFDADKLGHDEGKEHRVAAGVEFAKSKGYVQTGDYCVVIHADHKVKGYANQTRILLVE
#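 Kinase-Glo luminescence read after 1 h RT reaction of 0.1 nM LmPK with 0.5 mM PEP and 0.1 mM ADP. Activity scaled between uninhibited and enzyme-free controls.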
# Tb PYK inh = inhibitors of Trypanosoma brucei pyruvate kinase | TbPYK enzyme, Kinase-Glo Plus ATP luminescence, 45 min | AID 624173 | 410,000 compounds, 0.12% hits | Potency, µM (highest dose often 76.8 µM), for inactives: top-dose activity, negative = inhibition, actives largely listed as inhibitors | Q57TT1; note: potency is the fitted concentration of half-maximal effect; % is set by controls: 0 for no effect and ±100 for the full control effect; nearly all actives have a fitted effect of over 50% in size
#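 Screened from lowest to highest concentration, compounds were pinned into TbPYK/substrate mixtures, and ADP (130 uM final) was added. Plates sat at room temperature for 45 min prior to Kinase-Glo Plus detection by luminescence.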
# * = called active by the depositor; ? = inconclusive; / = not tested or not shown; [ ] = another dose, or the depositor's remark. This excerpt belongs to a sample that is enriched for hits. Unless noted, calls come from the whole dose curve; as a rule, active = well fitted curve in the direction sought with a large enough effect; inconclusive = small, poorly fitted or top-dose-only effect, or another doubt; inactive = no such curve, though single readings can be large; an effect the other way counts as inactive or inconclusive.
SMILES,Giardia FBPA inh,Sm TGR inh,Shiga toxin inh,CHX counter,LmPK inhibitor,Tb PYK inh
N/C(=N\OC(=O)c1cccc2ccccc12)c1cccc([N+](=O)[O-])c1,-6.0%,-26.1%,17.5,9.7,1.5%,-1.4%
O=C(NCc1ccccc1)c1n[nH]nc1-c1ccccc1O,-7.4%,-13.7%,50.2,18.0*,-7.3%,-5.4%
O=c1c(-c2ccc(Cl)cc2)coc2c(CN3CCCCC3)c(O)ccc12,-11.3%,3.9%,16.8,5.4,-2.3%,5.2%
c1cc[n+](CCC[n+]2ccccc2)cc1,0.2%,?,-7.5,6.4,-1.5%,-9.8%
CC1=C(c2ccc(C)cc2)S(=O)(=O)N=C1N1CCN(c2ccccc2)CC1,/,-1.0%,/,/,/,-2.9%[15.4 µM]
COc1ccc(CNC(=O)c2cc3c(-c4ccccc4F)nn(C)c3s2)cc1,/,10.1%,/,/,/,-6.0%
CC(=O)c1c(C)nc2nc(-c3ccccc3)nn2c1C,/,0.9%,/,/,/,-0.2%
CC(C)c1ccc(Cc2cn3cc(-c4cc5ccccc5oc4=O)nc3s2)cc1,/,-3.4%,/,/,/,-8.3%
CCOC(=O)c1cccc(NC(=O)CN2C(=O)CC(C)(C)Sc3ccccc32)c1,/,-4.2%,/,/,/,0.0%
Cc1cccc(NC(=O)Cn2c(=O)n(CCCS(=O)(=O)C3CCCCC3)c(=O)c3ccccc32)c1,/,-3.8%,/,/,/,0.4%
CC1(C)CC(c2nc(-c3ccccc3)cs2)CCS1 (configuration not stated),0.6%,-1.6%,-1.5,15.9*,-7.1%,-3.3%
Nc1nc(-c2ccccc2)c(CC(=O)O)s1,/,/,/,/,/,-16.5%
O=C(NC1CC1)C(=O)c1c[nH]c2ccccc12,2.5%,4.0%,99.9*,19.1*,-2.0%,0.7%
OC(COc1ccc2cc(Br)ccc2c1)CN1CCOCC1 (configuration not stated),0.4%,-0.6%,36.7*,10.7,0.3%,1.0%
COCOc1ccc(OC)cc1C(=O)/C=C/c1ccc(OC)c(Br)c1,2.3%,/,/,/,/,/
Nc1c(C(=O)NCc2ccccc2)nnn1Cc1cccc(Br)c1,/,-6.3%,/,/,/,-7.7%
CCN(CCn1cccn1)C(=O)c1cc(COc2cc(C)ccc2C)on1,/,0.6%,167.8*,61.5*,-3.3%,6.0%
Cc1ccc(C(=O)C2=C(O)C(=O)N(Cc3ccco3)C2c2ccc(N(C)C)cc2)o1 (configuration not stated),/,-22.9%,-5.6,19.3,-10.5%,-5.1%
COc1ccccc1Oc1ccc(NC(=O)c2ccccc2)cc1,2.4%,13.8%,46.6,28.4*,4.7%,1.5%
O=c1c(-c2ccc(F)cc2)coc2c3c(ccc12)OCCO3,-0.9%,6.4%,87.1*,44.3*,-6.7%,-5.5%
Oc1ccc2ccccc2c1C=NC1CCCCC1,?,39.8µM*,28.4,23.6,2.1%,28.6%
Oc1ccccc1-c1n[nH]c(-c2ccccc2O)n1,/,/,/,/,/,8.1%
O=C(O)c1cccc2c(/C=N/Nc3ccccn3)c[nH]c12,-28.4%,-0.3%,69.8*,39.2*,-20.2%,-0.4%
c1cncc(-c2nc(-c3ccco3)cs2)c1,-16.1%,7.94µM*,79.4*,27.2*,-9.0%,?
CCCCc1nc2cc(C(=O)N(C)CCc3cn[nH]c3)ccc2o1,4.1%,0.6%,60.6*,50.6*,-1.6%,4.1%
SMILES,Giardia FBPA inh,Sm TGR inh,Shiga toxin inh,CHX counter,LmPK inhibitor,Tb PYK inh
COc1cc(-c2nc(C(N)=O)c3c(n2)n(-c2cccc(C)c2)c(=O)n3C)cc(OC)c1OC,/,0.5%,/,/,/,2.5%
Cc1ccc(C(=O)Nc2cccc(C(=O)N3CCN(C)CC3)c2)cc1,0.6%,3.6%,70.8*,30.5*,-7.1%,0.3%
CCCCC(=O)Nc1cnc(NC(=O)c2ccco2)cc1C,-5.8%,4.6%,63.7*,20.7*,-9.4%,-6.0%
Cc1cc(C)c(C)c(N=Nc2nc3ccccc3n2C)c1C,-5.2%,-1.1%,91.9*,62.5*,-6.6%,-11.1%
O=C(Cn1c(=O)c(CNc2ccccc2)cc2cc3c(cc21)OCCO3)Nc1ccccc1Cl,/,-20.2%,21.3,12.7,/,2.1%
CCOC(=O)COc1ccc(C)cc1C(=O)c1ccn2nc(-c3ccc(Cl)cc3)cc2n1,/,-7.6%,/,/,/,-11.8%
Cc1ccc(/C=C2/NC(=O)[C@H](C)NC2=O)cc1,3.0%,-3.8%,26.0,14.9*,-2.8%,-0.4%

# Screening results from PubChem BioAssay.
